Most compounds without a hit are left out; they make up all but 3.8% or so of the library.
Mtb FBA inh: Mtb FBA enzyme inhibitors, primary screen, biochemical, fluorescence, strain H37Rv | Fructose-bisphosphate aldolase (Mycobacterium tuberculosis (strain ATCC 25618 / H37Rv)), … | purified M. tuberculosis FBA, fluorescence read-out | inhibition, % at 1 µM | actives 2.3% (n = 360,000) | AID 588726, 2011; in the data active = inhibition above about 27%;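 note: 0% = vehicle and 100% = reference inhibitor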
Target sequence (P9WQA3 whole entry, looked up): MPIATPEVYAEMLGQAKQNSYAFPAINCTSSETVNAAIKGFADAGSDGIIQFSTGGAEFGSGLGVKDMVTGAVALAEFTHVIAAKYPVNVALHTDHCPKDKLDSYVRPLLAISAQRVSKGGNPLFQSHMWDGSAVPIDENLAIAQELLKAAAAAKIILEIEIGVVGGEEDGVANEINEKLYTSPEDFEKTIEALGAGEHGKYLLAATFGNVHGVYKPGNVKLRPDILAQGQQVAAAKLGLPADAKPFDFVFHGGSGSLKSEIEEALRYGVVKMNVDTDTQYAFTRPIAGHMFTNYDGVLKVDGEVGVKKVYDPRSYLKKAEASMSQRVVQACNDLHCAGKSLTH
PrP 5UTR inh: inhibition of PrP 5' UTR reporter expression; cell-based PrP 5' UTR mRNA reporter, plate reader; inhibition, % (test concentration not listed); actives 0.35% (n = 340,000); AID 488862, 2010; in the data active = inhibition above about 52%; note: 0 = median of the neutral control wells
Y pestis TopoI: Yersinia pestis topoisomerase I inhibitors, primary screen, biochemical, cleavage product accumulation, plate reader, single point. DNA topoisomerase I (Yersinia pestis CO92). Y. pestis Topo-I cleavage product accumulation. activity, % at 10 µM. actives 0.064% (n = 360,000). AID 504884, 2011; in the data active = activity above about 50%, passing the limit was not always enough
PrPC surface inh: inhibitors of human cell surface prion protein PrPC, primary screen, cell-based, TR-FRET. actives 0.43% (n = 370,000). inhibition, % at 13.8 µM. AID 720596, 2013. TR-FRET read-out; in the data active = inhibition above about 24%; note: 0% = median of the test wells and 100% = reference compound wells
GDH-TPI counter: GDH-TPI coupling enzyme inhibitors, primary screen, artefact control for M. tuberculosis FBA inhibitor project, biochemical, absorbance, full deck; GDH-TPI coupled enzyme counterscreen, NADH absorbance; actives 1.2% (n = 360,000); inhibition, % at 4.8 µM; in the data active = inhibition above about 30%;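 note: 0% = DMSO wells and 100% = wells lacking the enzyme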
Mtb hypoxia inh: PubChem AID 1159583. M. tuberculosis hypoxia-regulated fluorescent reporter, fluorescence. fluorescence inhibition, % (no concentration beside the values). actives 0.1% (n = 300,000); in the data active = fluorescence inhibition mostly above about 23%, no sharp cut-off; inactive = mostly below about 17%
* = called active by the depositor; . = no result given; + = active, no number.

SMILES	Mtb FBA inh	PrP 5UTR inh	Y pestis TopoI	PrPC surface inh	GDH-TPI counter	Mtb hypoxia inh
COc1ccc(/C(O)=C2\C(=O)C(=O)N(Cc3ccco3)C2c2cc(OC)ccc2OC)cc1 (stereo not drawn)	-0.3	3.3	-1.8	6.0	40.0*	-0.7
O=C(/C=C/c1cccs1)NC(=S)Nc1ccc(C(=O)O)cc1	1.4	-5.7	-5.5	-9.6	74.0*	.
COc1ccc(/C=C/C(=O)NCC(c2ccc(F)cc2)N2CCOCC2)cc1OC (stereo not drawn)	9.9	-11.3	1.5	4.8	34.8*	-17.1
COCCNC(=O)N1C2CCC1C(C(=O)OC)=C(c1cccc(C#N)c1)C2 (stereo not drawn)	.	.	.	.	.	4.8
CC(C)CC(NC(=O)c1nc[nH]c1C(=O)NC(CC(C)C)C(=O)OC(C)(C)C)C(=O)OCc1ccccc1 (stereo not drawn)	.	.	.	.	.	18.9
CN1/C(=C\C(=O)COC(=O)Cn2nnc(-c3ccccc3)n2)C(C)(C)c2ccccc21	1.2	-5.7	-5.3	9.6	33.6*	.
Cc1ccc2nc3c(cc(C(=O)NCCCn4ccnc4)n3C)c(=O)n2c1	+	-20.2	4.3	-13.6	15.9	18.5
CCCc1cc(=O)oc2c3c(cc(OCC(=O)NCC4CCC(C(=O)O)CC4)c12)OC(C)(C)CC3 (stereo not drawn)	+	-9.3	11.8	-7.1	18.6	.
Cc1cc(C#Cc2c(-c3ccccc3)n(C)c3ccccc23)ccc1F	26.9*	-8.7	-1.6	-3.6	15.9	.
O=C(CC1S/C(=N/N=C/C=C/c2ccccc2)NC1=O)Nc1ccc(C(=O)O)cc1 (stereo not drawn)	3.3	-7.9	-6.3	-3.4	57.2*	11.6
CCOC(=O)c1sc(NC(=O)c2ccc(Br)o2)cc1C	0.2	-100.9	-5.1	7.1	19.8	4.5
COc1cc(C=NNC(=O)Cn2ccc(C(F)(F)F)n2)cc(OC)c1OC	.	.	.	.	.	3.5
COc1ccc(/C=C/C(=O)NC(=S)NNC(=O)[C@H]2C[C@@H]2c2ccccc2)cc1OC	1.1	12.0	-7.8	1.9	43.5*	-2.2
COc1ccc(/C=C/C(=O)Nc2cccc(C(C)=O)c2)cc1	-0.1	-38.0	-2.5	-2.9	33.3*	-1.7
O=C(NCc1cccc(Cl)c1)c1cccc(S(=O)(=O)N2CCCCC2)c1	-3.3	-33.4	11.7	12.7	-0.7	29.2*
N#Cc1ccc(N2Cc3ccccc3C2=NC(=O)Nc2ccc(Cl)cc2)cc1	.	.	.	.	.	0.0
COc1ccc(-n2c(C)cc(C(=O)Cn3nc(C(=O)O)c4ccccc4c3=O)c2C)cc1	1.2	-15.1	-1.2	5.8	6.0	-1.3
CC[C@]12C(=O)N(C)CC(C3C(=O)N(Cc4ccccc4)C(=O)C31)N2C(=O)c1ccc(F)cc1 (stereo partly drawn)	.	.	.	.	.	12.9
N#Cc1nc(-c2ccc(OCc3ccccc3)cc2)oc1N1CCC(C(N)=O)CC1	24.0	-1.9	-1.4	-0.1	10.4	6.6
CC(C)(C)c1ccc(-c2nc(C#N)c(N3CCC(C(N)=O)CC3)o2)cc1	166.0*	-6.8	1.4	6.3	21.0	10.2
C=CCNC(=S)NN=Cc1ccc(N(CC)Cc2ccccc2)cc1	.	.	.	.	.	5.1
CCc1nc(NC(C)C)c2oc3ccccc3c2n1	-1.1	-23.7	5.0	7.9	-9.7	-10.3
COC(=O)C1C2c3ccccc3OC1(C)N=c1s/c(=C/c3cn(C)nc3C)c(=O)n12 (stereo not drawn)	-7.4	-0.1	18.2	-27.0	55.5*	.
O=C(NN=Cc1cc(Br)c(O)c(Br)c1)c1cccnc1	.	.	.	.	.	-0.6
Nc1nnn(CC(=O)NN=Cc2ccco2)n1	.	.	.	.	.	10.2
SMILES	Mtb FBA inh	PrP 5UTR inh	Y pestis TopoI	PrPC surface inh	GDH-TPI counter	Mtb hypoxia inh
CCN1C(=O)C2C(c3ccc(-c4ccc(F)cc4)cc3)N3CCC[C@@]3(C(=O)OC)C2C1=O (stereo partly drawn)	.	.	.	.	.	-2.1
COC(=O)c1ccccc1NC(=O)/C=C/c1cc(OC)c(OC)c(OC)c1	3.1	-30.8	8.5	-2.8	36.2*	.
COc1ccc(/C=C2\SC(=O)N(CCNC(=O)CCS(=O)(=O)c3ccc(C)cc3)C2=O)cc1	2.5	-41.8	-1.2	-15.3	32.6*	5.3
COC1=CC(=Cc2c(O)c(C#N)c3ccccn23)C=CC1=O	.	.	.	.	.	-11.0
CCOc1cccc(C=NNC(=O)c2cccnc2)c1O	.	.	.	.	.	6.3
O=[N+]([O-])c1ccc2c(c1)nc1n2CCN(C2CCCCC2)C1	-2.9	-73.9	-9.3	-17.3	-1.9	4.3
CCOC(=O)c1cc2c(=O)n3ccccc3nc2n(CCCOC)c1=NC(=O)c1ccncc1	+	3.3	-5.4	-19.2	17.3	10.6
CCCn1c(/C=C/c2ccccc2)nc2ccccc21	52.5*	-66.8	4.9	-5.7	38.1*	19.0
CC(=NNc1ccc(C(=O)O)cc1)c1ccc(O)c(O)c1O	.	.	.	.	.	1.1
COc1cc([N+](=O)[O-])cc(C=NNC(=O)C2COc3ccccc3O2)c1O (stereo not drawn)	.	.	.	.	.	8.7
CC(C)C1CN=C2N(CCNC(=O)CCC3CCCCC3)C(Cc3ccc(O)cc3)CN21 (stereo not drawn)	.	.	.	.	.	-4.3
O=C(c1ccc2ccccc2c1)C1CCCN(C(=O)c2cccnc2)C1 (stereo not drawn)	7.2	-7.0	15.6	-4.8	2.8	10.7
CCOC(=O)c1cc2c(=O)n3ccccc3nc2n(Cc2ccco2)c1=NC(=O)c1ccccc1OC	+	-8.5	0.4	-15.8	24.4	2.1
COCc1c(C(=O)NN=Cc2cccs2)nnn1-c1nonc1N	.	.	.	.	.	-0.6
COc1ccc(-c2cc(C(=O)N3CCCCC3)c3ccccc3n2)cc1	128.0*	-9.1	4.9	6.5	12.2	0.1
CCCCNC(=S)N/N=C/c1cccc(OCC)c1O	1.2	-2.0	0.9	-2.7	33.3*	.
COC(=O)C1=COC(O)C2C(CO)=CCC12 (stereo not drawn)	.	.	.	.	.	15.0
CCOP(=O)(OCC)c1nc(-c2cccc3ccccc23)oc1NCc1ccc(OC)cc1	169.2*	-17.9	29.3	9.8	-2.5	3.1
C/C(C=NNC(=O)c1nnn(-c2nonc2N)c1CN(C)C)=C\c1ccco1	.	.	.	.	.	5.4
Cc1cc(C(=O)N/N=C/c2ccc([N+](=O)[O-])o2)c(C)o1	0.8	-16.8	-0.7	-19.9	40.5*	.
CC(/C=N/Nc1nnc(C)c(=O)[nH]1)=C\c1ccccc1	-2.6	-70.0	1.7	-3.0	31.8*	.
Cc1cccn2c(=O)c3cc(C(=O)N4CC(C)CC(C)C4)sc3nc12 (stereo not drawn)	5.2	-21.2	27.2	-7.0	3.7	-1.4
CN(C)S(=O)(=O)c1cccc(NC(=S)N/N=C/c2ccc(O)c(O)c2O)c1	-4.6	-18.8	-15.4	5.8	32.1*	.
C/C(=N\NC(=O)c1ccc(C(=O)N/N=C(\C)c2ccco2)o1)c1ccco1	0.4	-0.3	-0.1	3.0	31.3*	.
